Source: PubChem (National Center for Advancing Translational Sciences (NCATS))
In the library only some 2.3% were active in any assay of this set; here they are far more common.
aSyn yeast inh – rescues yeast growth from alpha-synuclein toxicity. Yeast expressing alpha-synuclein, growth rescue, BacTiter-Glo, 24 h. Potency, µM (top dose mostly 46.1 µM), usual class: activators. actives 0.14% (n = 370,000). AID 652106; note: nearly all actives have a fitted effect of over 65% in size
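Rescue of yeast growth: cells expressing toxic alpha-synuclein, induced in galactose at OD600 0.02, incubated with compound 24 h at 30 C. ATP luminescence quantified growth; inhibitors of toxicity appear as activators.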
Abeta yeast res – compounds reversing amyloid beta toxicity in yeast; Potency, µM (highest dose often 46.1 µM), most hits filed as activators; yeast expressing A-beta42, growth rescue, OD600, 48 h; response scale: 0% DMSO, 100% iron-clioquinol control; actives 0.063% (n = 410,000); note: nearly all actives have a fitted effect of over 55% in size
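Growth rescue measured by 600 nm absorbance after 48 h yeast culture at 30 C with compound. Values normalized between DMSO and an equimolar ferric chloride plus clioquinol control.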
uPA surface inh – inhibitors of cell surface uPA generation; cell surface uPA generation assay, qHTS; actives 0.31% (n = 330,000); Potency, µM (titrated, usually from 38.3 µM), actives largely listed as inhibitors; active = well fitted inhibition curve with a large enough effect; inconclusive = small, poorly fitted or top-dose-only effect; inactive = no such curve, though single readings can be large or run the other way; tested in mouse RAW 264.7 cells; note: nearly all actives have a fitted effect of over 55% in size
FUS yeast rescue – suppressors of FUS proteinopathy in yeast; Potency, µM (top dose mostly 76.6 µM), hits mostly activators; actives 0.24% (n = 390,000); S. cerevisiae FUS-expressing, growth rescue, OD600, 24 h; note: nearly all actives have a fitted effect of over 55% in size
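Yeast expressing FUS under galactose induction, OD 0.005 in 2% galactose medium; compounds in a dilution series, 24 h at 30C. Growth rescue by absorbance at 600 nm; CP55940 positive control, DMSO negative.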
Chronic BCR inh – inhibitors of chronic active B-cell receptor signaling; ABC-DLBCL IkBa-CBG/CBR reporter, luminescence ratio, 4 h; AID 493014; actives 0.05% (n = 340,000); Potency, µM (highest dose often 46.1 µM), most hits filed as inhibitors; active = well fitted inhibition curve with a large enough effect in the signal ratio, with a control signal flat, not every such curve was filed as active; inconclusive = small, poorly fitted or top-dose-only effect, or effect the other way, or a change in a side signal; the % refers to the signal ratio
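Compounds up to 46 uM were incubated four hours with TMD8 cells whose green CBG68 luciferase is fused to IkappaBalpha; red CBR luminescence normalised the signal, and concentration-effect curves were fitted to fusion, red and ratio data.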
TDP43 rescue – inhibitors of TDP-43 toxicity in yeast | Potency, µM (top dose mostly 46.1 µM), hits mostly activators | actives 1.8% (n = 410,000) | TDP-43 expressing yeast growth rescue, BacTiter-Glo, 24 h; note: nearly all actives have a fitted effect of over 50% in size
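Galactose-induced TDP-43 yeast, OD600=0.02, compound pinned; 24 hr, 30 deg C; BacTiter-Glo luminescence for growth. Inhibitors of TDP-43 toxicity read as activators.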
Hits are given with their value. Unless noted, calls come from the whole dose curve; as a rule, active = well fitted curve in the direction sought with a large enough effect; inconclusive = small, poorly fitted or top-dose-only effect, or another doubt; inactive = no such curve, though single readings can be large; an effect the other way counts as inactive or inconclusive.

Screening COc1cccc(CNC(=O)c2nn(C)c3c2CSc2ccccc2-3)c1 returned Abeta yeast res inactive, FUS yeast rescue inconclusive and TDP43 rescue 18µM.
For O=C(Nc1ncc2c(n1)-c1ccccc1CC2)c1cccc(Cl)c1 the results were aSyn yeast inh inactive, Abeta yeast res inactive, uPA surface inh inactive, Chronic BCR inh inconclusive and TDP43 rescue 12.6µM.
Screening O=C(c1c(Cl)nc2sccn12)N1CCN(c2cccc(Cl)c2)CC1 returned aSyn yeast inh inactive, Abeta yeast res inactive, uPA surface inh inactive, FUS yeast rescue inactive, Chronic BCR inh inactive and TDP43 rescue 14µM.
O=C(Cn1nnc2c(cnn2-c2ccc(F)cc2)c1=O)Nc1ccccc1C(F)(F)F was read as aSyn yeast inh inactive, Abeta yeast res inactive, uPA surface inh inactive, FUS yeast rescue inactive, Chronic BCR inh inactive and TDP43 rescue inactive.
`Cc1cc(-n2c(C)nc3ccccc3c2=O)ccc1NC(=O)c1ccccc1[N+](=O)[O-]` gave Abeta yeast res inactive, FUS yeast rescue inactive, Chronic BCR inh inactive and TDP43 rescue inactive.
Screening CCc1cccc(C)c1NC(=O)C(CC)Sc1nncn2c1cc1occc12 (stereo unspecified) returned Abeta yeast res inactive, FUS yeast rescue inactive and TDP43 rescue 14µM.
CCc1ccc(NCc2cc3cc4c(cc3n(CC(=O)Nc3ccc(OC)cc3)c2=O)OCO4)cc1 was read as Abeta yeast res inactive, FUS yeast rescue inconclusive, Chronic BCR inh inactive and TDP43 rescue inactive.
COc1ccccc1CNS(=O)(=O)c1ccc(-c2cnc(C3CC3)o2)cc1 was read as aSyn yeast inh inactive, Abeta yeast res inactive, uPA surface inh 0.28µM, FUS yeast rescue inconclusive, Chronic BCR inh inconclusive and TDP43 rescue inactive.
For O=C(CN1CCc2ccccc2C1)Nc1ccccc1C(F)(F)F the results were aSyn yeast inh inactive, Abeta yeast res inactive, uPA surface inh inactive, FUS yeast rescue inactive, Chronic BCR inh inactive and TDP43 rescue inactive.
For O=S(Cc1ccc(Br)cc1)Cc1nnc(SCc2ccc(Cl)cc2)n1-c1ccccc1 (stereo unspecified) the results were aSyn yeast inh inconclusive, Abeta yeast res inactive, uPA surface inh inactive, Chronic BCR inh inconclusive and TDP43 rescue 6.3µM.
`C/C=C/c1ccc(OCCN2C(=O)NC(C)(C)C2=O)c(OC)c1` gave aSyn yeast inh inactive, Abeta yeast res inactive, uPA surface inh inactive, FUS yeast rescue inactive and TDP43 rescue inactive.
Cc1nc2ncccn2c1-c1csc(Nc2ccccc2)n1 was read as aSyn yeast inh inactive, Abeta yeast res inactive, uPA surface inh inactive, Chronic BCR inh inconclusive and TDP43 rescue inactive.
`CN(C)C1=NC[C@H](Cc2ccccc2)N1CCCC1CCCC1` gave aSyn yeast inh inactive, Abeta yeast res inactive, uPA surface inh 4µM, FUS yeast rescue inactive, Chronic BCR inh inconclusive and TDP43 rescue inactive.
O=C(Nc1ccccc1F)c1ccc(CSc2ccccc2)o1 was read as aSyn yeast inh inactive, Abeta yeast res inactive, uPA surface inh inactive, FUS yeast rescue inactive, Chronic BCR inh inactive and TDP43 rescue 13µM.
For COc1ccc(Nc2nc(N)nc(CSc3nc4cc(OC)ccc4s3)n2)cc1 the results were Abeta yeast res inactive, FUS yeast rescue inconclusive and TDP43 rescue 20µM.
CC(C)CC(c1nnnn1Cc1cccs1)N1CCN(c2nc3ccccc3s2)CC1 (stereo unspecified) was read as aSyn yeast inh inactive, Abeta yeast res inactive, uPA surface inh inactive, FUS yeast rescue inactive, Chronic BCR inh inconclusive and TDP43 rescue inconclusive.
For Nc1c(Cl)cc(C2=NCCn3c2c2ccc([N+](=O)[O-])cc2[n+]3[O-])cc1Cl the results were aSyn yeast inh inactive, Abeta yeast res inactive, uPA surface inh 4µM, FUS yeast rescue inconclusive, Chronic BCR inh inactive and TDP43 rescue inactive.
Cc1cc(C=O)c(C)n1-c1ccc(N2CCCCC2)c([N+](=O)[O-])c1 was read as aSyn yeast inh inactive, Abeta yeast res inactive, uPA surface inh inactive, FUS yeast rescue inactive, Chronic BCR inh inconclusive and TDP43 rescue 18µM.
